Inconclusive results are not listed. Values without a mark were called inactive. Calls of active or inactive are those of the source. The call rests on the fitted dose curve; in most records, active means well fitted inhibition curve with a large enough effect in the signal ratio in the repeat runs (not every such curve was filed as active); inconclusive means weak or mixed curves, or effect the other way; inactive means no such curve, though single readings can be large or run the other way; the % refers to the signal ratio.
On the % scale 0 is the no-effect control and ±100 the full control effect.

Sequence of Vitamin D3 receptor (Homo sapiens) (P11473 whole entry, looked up): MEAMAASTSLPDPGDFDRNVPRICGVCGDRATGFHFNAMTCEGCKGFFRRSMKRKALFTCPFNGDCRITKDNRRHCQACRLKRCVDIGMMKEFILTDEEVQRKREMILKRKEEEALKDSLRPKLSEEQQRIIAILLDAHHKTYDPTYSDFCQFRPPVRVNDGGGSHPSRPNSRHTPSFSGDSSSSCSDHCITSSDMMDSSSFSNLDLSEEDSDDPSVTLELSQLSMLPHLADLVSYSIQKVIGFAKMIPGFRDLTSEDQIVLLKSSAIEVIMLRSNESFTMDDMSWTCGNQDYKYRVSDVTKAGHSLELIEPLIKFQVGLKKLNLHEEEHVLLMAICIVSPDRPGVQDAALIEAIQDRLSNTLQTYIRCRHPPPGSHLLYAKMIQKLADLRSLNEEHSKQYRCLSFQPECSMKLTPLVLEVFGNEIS

The assay has as its target Vitamin D3 receptor (Homo sapiens) (UniProt P11473). As to the kind of experiment: qHTS assay to identify small molecule antagonists of the vitamin D receptor (VDR) signaling pathway (AID 743223). The note with it: VDR-UAS-bla HEK293T, beta-lactamase FRET ratio, 16 h; series mostly up to 61 µM; activity change, negative = inhibition: at the top concentration. From the text:
U.S. Tox21 Program National Center for Advancing Translational Sciences [NCATS] NIH Chemical Genomics Center [NCGC] U.S. Environmental Protection Agency [EPA] National Institutes of Environmental Health Sciences [NIEHS] National Toxicology Program [NTP] U.S. Food and Drug Administration [FDA] Tox21 Assay Overview: The vitamin D receptor (VDR), a member of nuclear hormone receptor superfamily, plays a critical role in calcium homeostasis and bone metabolism. It is also involved in cell differentiation and growth, and thrombogenicity.
Tox21 Assay Protocol Summary: VDR-bla cells were dispensed at 2,000 cells/5 uL of assay medium per well into black wall/clear-bottom 1536-well plates using a Multidrop Combi (Thermo Fisher Scientific, Waltham, MA) dispenser. After the assay plates were incubated at a 37C and 5% CO2 for 4 h, 23 nL of compounds dissolved in DMSO, positive controls or DMSO only was transferred to the assay plate by a Pintool station (Kalypsys, San Diego, CA), followed by addition of 1 uL of 1alpha, 25-Dihydroxy Vitamin D3 (3 nM, final concentration in the wells) using a Bioraptr Flying Reagent Dispenser (FRD) workstation (Beckman Coulter, Indianapolis, IN). The plates were incubated at 37C and 5% CO2 for 16 h, and then 1 uL of LiveBLAzerTM B/G FRET substrate was added using a Bioraptr FRD. The plates were incubated at room temperature for 2 h and fluorescence intensity was measured by an Envision plate reader (PerkinElmer, Shelton, CT).
On the technique in general: qHTS replaces the single test concentration by a dilution series.
Take `CCCCCCCCCCCCc1ccccc1`: the “activity change, negative = inhibition” value was -0.249%.

In the case of `OCCOCCN1CCN(C2=Nc3ccccc3Sc3ccccc32)CC1`, the “activity change, negative = inhibition” value is 0.724%.

Take `CCCCC(CC)CO` (stereo not given): the “activity change, negative = inhibition” value was 4.45%.

Consider `CC1=C(C)S(=O)(=O)CCS1(=O)=O`, for which the result was inactive.

Regarding `CC(=O)CC(=O)Nc1ccccc1C`, the result was inactive.

For the molecule `O=C(O)CCCCCCCCCCC(=O)O`, the outcome was inactive.

Consider `CCCCC(CC)COC(=O)CCCCC(=O)OCC(CC)CCCC` (stereo not given), for which the “activity change, negative = inhibition” value was -1.32%.

In the case of `CCC(O)OCCCOC` (stereo not given), the “activity change, negative = inhibition” value is 9.73%.

Turning to `C=C(C)C(=O)OCCOCCOCCOC(=O)C(=C)C`, the outcome was inactive.

Turning to `OCCOCCOCCO`, the “activity change, negative = inhibition” value was 10.5%.

Consider `CCCCCCCCCCCCS`, for which the “activity change, negative = inhibition” value is 3.4%.

Turning to `Fc1ccc(Br)cc1`, the result was inactive.

`C[Si](O[Si](C)(C)C)O[Si](C)(C)C`: the outcome was inactive.

With `O=C(OCCOCCOC(=O)c1ccccc1)c1ccccc1`, the result was inactive.

As to `C=C(C)C(=O)Nc1ccc(Cl)c(Cl)c1`, the “activity change, negative = inhibition” value is -0.0598%.

In the case of `CC1CCC(C(C)C)C(O)C1` (stereo not given), the “activity change, negative = inhibition” value is 1.29%.

`c1ccc2c(c1)ccc1ccccc12`: the outcome was inactive.

With `c1ccc(OCCOc2ccccc2)cc1`, the result was inactive.

Consider `Nc1cc([N+](=O)[O-])ccc1O`, for which the outcome was inactive.

For `O=C=NCCCCCCN=C=O`, the outcome was inactive.

With `Cc1ccc(N(C)C)cc1`, the “activity change, negative = inhibition” value is -1.53%.

Turning to `CCc1cccc(C)c1N`, the “activity change, negative = inhibition” value is -8.08%.

As to `CCCCCCCCCCCCCCO`, the outcome was inactive.

In the case of `C=CCNC(N)=S`, the “activity change, negative = inhibition” value was -5.73%.

For the molecule `c1ccc2scnc2c1`, the result was inactive.

Regarding `Cc1occc(=O)c1O`, the “activity change, negative = inhibition” value was -16%.

As for `O=C(O)c1cc(C(=O)O)cc(S(=O)(=O)O)c1`, the outcome was inactive.

As for `CCCCOC(=O)COc1ccc(Cl)cc1Cl`, the result was inactive.

Consider `O=C(O)CC(C(=O)O)C(CC(=O)O)C(=O)O` (stereo not given), for which the outcome was inactive.

For `CC(C)CC(=O)CC(C)C`, the “activity change, negative = inhibition” value is 15.4%.

Turning to `CCC(O)OC(O)CC` (stereo not given), the “activity change, negative = inhibition” value was 13.3%.

Take `O=[N+]([O-])c1ccc(/C=C/c2ccc([N+](=O)[O-])cc2S(=O)(=O)O)c(S(=O)(=O)O)c1`: the “activity change, negative = inhibition” value is -3.09%.

On to `ON=C1CCCCC1`, for which the result was inactive.

As for `CC(c1cc2ccccc2s1)N(O)C(N)=O` (stereo not given), the result was inactive.

Take `O=P(OC(CCl)CCl)(OC(CCl)CCl)OC(CCl)CCl`: the outcome was inactive.

Regarding `CCCCCCCCCCCCCCCO`, the result was inactive.

Regarding `NNc1nncc2ccccc12`, the “activity change, negative = inhibition” value was 1.52% [at 28.5 µM].

For the molecule `CSCCC=O`, the “activity change, negative = inhibition” value is -5.15% [at 78.8 µM].

With `N[C@@H](Cc1cc(I)c(Oc2cc(I)c(O)c(I)c2)c(I)c1)C(=O)O`, the “activity change, negative = inhibition” value is 11.6%.

In the case of `CCCCCC(N)=O`, the “activity change, negative = inhibition” value was 5.17%.
